Assay outcomes: PubChem BioAssay, National Center for Advancing Translational Sciences (NCATS)
An excerpt weighted towards active compounds, which were near 3% of everything screened.
ALOX12 inh = blocks human arachidonate 12S-lipoxygenase; 580,000 compounds, 1.1% hits; P18054; purified 12hLO, xylenol orange hydroperoxide absorbance; Potency, µM (highest dose often 108 µM), for inactives: at the top dose activity change, negative = inhibition, hits mostly inhibitors; active = well fitted inhibition curve with a large enough effect; inconclusive = small, poorly fitted or top-dose-only effect, or another doubt; inactive = no such curve, though single readings can be large or run the other way; also: potency is read from the fitted curve at half-maximal effect; % is scaled to controls: 0 for no effect and ±100 for the full control effect
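Purified human 12hLO (150 nM final) in 25 mM Hepes, 0.01% Triton X-100, pH 7.0 was preincubated 15 min at room temperature with compound. Then 40 uM arachidonic acid was added, 30 min. Hydroperoxide was read by Fe-XO absorbance ratio 573/405 nm.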
hERG WT inh = blocks the wildtype human KCNH2 potassium channel; Q12809; U2OS, BacMam KCNH2, thallium flux FluxOr; active compounds read low; activity change, % at 1.84 µM; 340,000 compounds, 0.37% hits; AID 720551;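 active = maximum activity change below -70%; inconclusive = maximum activity change between -70% and -50%; inactive = maximum activity change above -50%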; also: % is scaled to controls: 0 for no effect and ±100 for the full control effect
Target sequence (Q12809 whole entry, looked up): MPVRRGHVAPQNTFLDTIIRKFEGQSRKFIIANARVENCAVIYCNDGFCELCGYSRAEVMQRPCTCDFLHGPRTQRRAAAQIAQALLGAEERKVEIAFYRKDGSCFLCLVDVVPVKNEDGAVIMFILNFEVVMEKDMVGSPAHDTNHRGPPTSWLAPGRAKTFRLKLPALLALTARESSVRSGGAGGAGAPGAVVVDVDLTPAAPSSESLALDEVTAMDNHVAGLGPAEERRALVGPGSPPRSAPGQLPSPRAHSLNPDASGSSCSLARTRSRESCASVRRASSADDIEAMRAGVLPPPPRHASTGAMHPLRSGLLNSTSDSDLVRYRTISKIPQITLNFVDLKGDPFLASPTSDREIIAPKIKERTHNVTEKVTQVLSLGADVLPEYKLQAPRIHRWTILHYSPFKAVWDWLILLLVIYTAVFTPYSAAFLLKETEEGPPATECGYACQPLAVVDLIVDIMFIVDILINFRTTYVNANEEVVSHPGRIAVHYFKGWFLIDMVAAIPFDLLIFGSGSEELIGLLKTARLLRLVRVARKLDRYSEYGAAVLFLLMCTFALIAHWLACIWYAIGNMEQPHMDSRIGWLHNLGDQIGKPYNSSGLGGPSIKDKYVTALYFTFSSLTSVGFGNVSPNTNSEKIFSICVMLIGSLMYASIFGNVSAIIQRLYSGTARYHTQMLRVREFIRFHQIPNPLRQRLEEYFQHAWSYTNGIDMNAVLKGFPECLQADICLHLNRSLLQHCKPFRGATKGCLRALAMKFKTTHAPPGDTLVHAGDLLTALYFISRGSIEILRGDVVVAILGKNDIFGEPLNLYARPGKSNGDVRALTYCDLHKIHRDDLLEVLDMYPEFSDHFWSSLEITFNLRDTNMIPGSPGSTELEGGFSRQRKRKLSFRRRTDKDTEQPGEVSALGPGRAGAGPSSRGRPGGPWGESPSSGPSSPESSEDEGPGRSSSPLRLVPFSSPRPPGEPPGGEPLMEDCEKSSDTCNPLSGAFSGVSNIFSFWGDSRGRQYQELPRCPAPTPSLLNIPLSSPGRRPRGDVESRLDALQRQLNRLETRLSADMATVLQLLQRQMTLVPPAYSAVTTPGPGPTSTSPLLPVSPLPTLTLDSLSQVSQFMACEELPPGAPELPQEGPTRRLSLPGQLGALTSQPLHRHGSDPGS
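U2OS cells transduced with wild-type KCNH2 virus are loaded with FluxOr dye for 45 min, and thallium flux is measured in kinetic reads before and after stimulation buffer. Rate constants are normalized to DMSO controls.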
KCNH2 3.1 inh = KCNH2 3.1 (human) potassium channel inhibition; U2OS KCNH2 3.1, thallium flux FluxOr; active compounds read low; AID 720553; activity change, % (tested at about 1.8 µM); 340,000 compounds, 0.95% hits;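 active = maximum activity change below -70%; inconclusive = maximum activity change from -70% to -50%; inactive = maximum activity change above -50%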;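 also: thallium influx rate constant from kinetic fluorescence after stimulation buffer; % is scaled to controls: 0 for no effect and ±100 for the full control effect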
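Steps: virus added to U2OS suspension (4 h, RT, dark); medium with 10% FBS added, cells plated, 37 C overnight; FluxOr/Red40 loading buffer 45 min RT; stimulation buffer, 2 min kinetic read; rate constant normalized.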
ClpP mod = qHTS Assay for Activators of ClpP; purified B. subtilis ClpP, FRET peptide cleavage, 20 min; Potency, µM (titrated, usually from 57.5 µM), inactives show at the highest dose activity change, negative = active; 340,000 compounds, 1.9% hits; AID 651965, 2013; active = well fitted falling curve with a large enough effect; inconclusive = small, poorly fitted or top-dose-only effect; inactive = no such curve, though single readings can be large or run the other way; also: potency is read from the fitted curve at half-maximal effect; the source files actives as falling curves though it sought activators and does not explain the sign; nearly all actives have a fitted effect of over 65% in size
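Purified B. subtilis ClpP, 10 microg/mL final in Tris/HCl pH8 with KCl, BSA, glycerol and Tween-20, cleaved an Abz/nitrotyrosine-quenched decapeptide. Fluorescence (ex 320, em 430) was read at 0 and 20 min at room temperature. Delta was normalized to 5.8 microM ADEP and DMSO/no-enzyme controls.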
Chronic BCR inh = chronic active BCR signaling inhibition | ABC-DLBCL IkBa-CBG/CBR reporter, luminescence ratio, 4 h | Potency, µM (doses to about 46.1 µM), for the others: top-dose activity change, negative = inhibition, most hits filed as inhibitors | 340,000 compounds, 0.05% hits; active = well fitted inhibition curve with a large enough effect in the signal ratio, with a control signal flat, not every such curve was filed as active; inconclusive = small, poorly fitted or top-dose-only effect, or effect the other way, or a change in a side signal; the % refers to the signal ratio;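 also: potency is read from the fitted curve at half-maximal effect; plate controls were basal doxycycline-induced cells for no effect and cells given 10 µM MG132 for full effect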
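TMD8 human ABC-DLBCL cells with doxycycline-inducible IκBα–green luciferase fusion and unfused red luciferase, in 0.5% FBS medium; compounds up to 46 uM, 4 h at 37C. Green/red luminescence ratio, filter-overlap corrected, fitted to concentration-response curves.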
LDHA block = inhibitors of human lactate dehydrogenase A | activity change, % (values are at about 110 or 230 µM) | purified LDHA, NADH/diaphorase-resazurin fluorescence; active compounds read low | 480,000 compounds, 0.15% hits; in the data active = activity change below about -30%; inconclusive = mostly about -25% to -30%;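 also: plate controls were DMSO wells for no effect and wells without enzyme for full effect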
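Human LDH5 (2 nM) was incubated with 0.06 mM NADH and 0.2 mM pyruvate for 5 min at room temperature in Tris pH 7.4. Remaining NADH was coupled through diaphorase/resazurin, and resorufin fluorescence was read at 0 and 20 min.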
Starred values were filed as active, the others as inactive; ? = inconclusive; · = no result shown; ! = not confirmed by another sample; [ ] = remark or other dose.

SMILES | ALOX12 inh | hERG WT inh | KCNH2 3.1 inh | ClpP mod | Chronic BCR inh | LDHA block
CC(C)c1nc(N2CCOCC2)c(C#N)c2c1CCCC2 | -10.6% | 0.0 | -4.7 | 31.6µM* | ? | -3.4
Cn1nc(N)c2c(-c3ccc(Cl)cc3)c(C#N)c(N)nc21 | 22.1% | -4.6 | 6.5 | 0.6% | ? | 2.2
CSc1nc(-c2ccco2)cc(C(F)(F)F)c1C#N | ? | 11.9 | -7.1 | -7.4% | 20.2% | 0.4
COC(=O)[C@]1(Sc2ccc(OC)cc2)CC(=O)N[C@@H]1c1ccccc1 | ? | · | · | -1.0% | · | 4.8
CCOc1cc(/C=C2/C(=N)N3N=C(C)SC3=NC2=O)ccc1OS(=O)(=O)c1ccc(C)cc1 | 2.6% | 3.4 | 4.8 | · | 15.0% | -1.6
CNC(=O)COC(=O)c1cc2c(C)nn(-c3ccc(F)cc3)c2s1 | 4.4% | 0.9 | -7.5 | 35.5µM* | ? | -4.8
O=C(c1cccnc1)N(Cc1cccs1)C1CC1 | -23.3% | · | · | · | · | -0.6
O=C(Nc1ccc(C2=NCCN2)cc1)c1ccc(C(=O)Nc2ccc(C3=NCCN3)cc2)c([N+](=O)[O-])c1 | ? | -0.3 | 2.1 | · | ? | -35.6*
O=[N+]([O-])c1ccccc1S(=O)(=O)N1CCN(C2CCN(Cc3ccccc3)CC2)CC1 | -10.4% | -2.4 | 13.2 | -1.6% | -9.3% | -33.7*
CCOC(=O)c1cc(-c2ccco2)nc2c1c(C)nn2-c1ccccc1Cl | 31.6µM* | · | · | · | · | -0.2
CNC(=O)C1(C)CN(Cc2ccccc2)Cc2ccc(Nc3ccccc3)nc21 (stereo not given) | -0.1%[176 µM] | · | · | · | · | ·
CC[C@@H](NC(=O)[C@@H](Cc1ccccc1)NC(=O)CC[C@H]1O[C@@H](n2ccc(=O)[nH]c2=O)[C@H](O)[C@@H]1O)c1ccccc1 | 31.6µM* | · | · | 2.0% | · | -5.2
CCCc1nc2c3ccccc3ccn2c1Cc1ccc(C)cc1 | ? | · | · | ? | · | -1.5
COc1cc(O)c(C(CCN2CCOCC2)c2ccc3c(c2)OCO3)c(OC)c1 (stereo not given) | 3.8% | -3.8 | ? | 1.6% | -8.4% | 7.8
NC(=O)c1nc(Nc2ccccc2)sc1NC(=O)c1c(F)cccc1F | -13.6% | · | · | 5.5% | · | -9.8
COc1ccccc1C(=O)Nc1ccnn1C1CCN(Cc2ccccc2OCCO)CC1 | 0.4% | -39.3 | -81.6* | -0.4% | -6.4% | -8.7
COc1ccc2nc(NC(=O)c3ccc(F)cc3)sc2c1 | -11.7% | 1.7 | 12.6 | · | ? | -2.4
O=C(O)/C(=C/c1ccc(Cl)c([N+](=O)[O-])c1)c1ccc(S(=O)(=O)N2CCCCC2)s1 | 25.1µM* | -6.0 | -3.9 | · | · | 14.8
Cc1ccccc1Cn1c(=O)n(CCC(=O)NCCc2ccc(Cl)cc2)c(=O)c2sccc21 | ? | · | · | · | · | 1.5
N#Cc1ccc(COC(=O)c2cnccn2)cc1 | 91.2% | · | · | · | · | -18.5
Cc1ccc(S(=O)(=O)N2CCN(C(=O)c3cc4cc(C)ccc4nc3C)CC2)cc1 | 39.8µM* | · | · | · | · | 7.1
Cc1c(C)n(CCCN(C)C)c2ncn3nc(COc4cccc5ccccc45)nc3c12 | ? | · | · | · | · | -0.2
CCC(C)c1ccc(S(=O)(=O)N2CCN(CC(O)CN3CCOCC3)CC2)cc1 (stereo not given) | -17.3% | -32.7 | 8.5 | 1.5% | -3.0% | -32.7*
Cc1ccc(SC(=O)c2ccc(F)cc2)cc1 | -16.2% | · | · | · | · | 5.3
Cc1ccc2nc(N(CCCN(C)C)C(=O)CN3C(=O)c4ccccc4C3=O)sc2c1 | -12.9% | 33.8 | -87.2* | -1.7% | 0.1% | -2.7
SMILES | ALOX12 inh | hERG WT inh | KCNH2 3.1 inh | ClpP mod | Chronic BCR inh | LDHA block
O=C(CC1CCCC1)N1CCN(S(=O)(=O)c2ccccc2)CC1 | 12.4% | -21.8 | -2.4 | 0.0% | 3.7% | 0.0
COc1ccc(/C=C/C(=O)NCCc2ccc(OC)c(OC)c2)cc1 | 4.7% | -3.6 | -8.7 | -0.3% | -3.3% | -6.9
Nc1c(S(=O)(=O)c2ccccc2)c2nc3ccccc3nc2n1C1CC1 | 0.0% | -10.8 | 7.6 | · | 1.1% | -10.3
O=C(NC1CC1)c1ccc(Cn2cnc3ccccc3c2=O)cc1 | -0.1% | · | · | · | · | -6.9
Cc1cc(OCc2nc3c(C)cccc3[nH]2)ccc1Cl | 29.5% | · | · | · | · | -15.7
CC(C)(C)c1ccc(Cn2c(=N)n(CC(O)c3ccco3)c3ccccc32)cc1 (stereo not given) | · | -84.8* | ? | · | ? | -0.9
Cc1cc(C)nc(NC(=NCCc2c[nH]c3ccc(Cl)cc23)NC(=O)c2ccccc2C)n1 | 0.0% | · | · | 0.6% | · | -2.1
COc1cccc(CC(=O)N2CCC3(CC2)NC(=O)N(c2ccccc2)N3)c1 | 3.16µM* | · | · | · | · | ·
O=[N+]([O-])c1ccc(N/N=C/c2ccccc2Br)cc1 | ? | · | · | · | · | 6.8
CC(=O)c1ccc2c(c1)Nc1ccccc1S2 | 0.0% | 0.4 | -3.3 | 31.6µM* | ? | -7.5
O=P(Cc1ccccc1)(Cc1ccccc1)c1ccccc1 | 3.2% | 5.4 | 11.2 | 31.6µM* | · | 2.6
CSc1ccc(C2NC(=S)NC3=C2CCc2ccccc23)cc1 (stereo not given) | ? | · | · | · | · | 21.3
COC(=O)C1=C(C)N(c2ccc(C)c(C)c2)C(=S)NC1c1ccsc1 (stereo not given) | ? | · | · | · | · | -24.5
CCOC(=O)c1sc(C)c2c1NC1(CCCCCC1)NC2=O | 0.0% | 1.5 | -11.3 | ? | -0.4% | -2.7
c1ccc2c(c1)[nH]c1c(NCC3CCCO3)ncnc12 (stereo not given) | 353.8% | -10.0 | 1.1 | 28.2µM* | 0.9% | -16.5
CCCCN(C)C(=O)CCC(=O)NNc1nc2ccccc2c2nc(C)nn12 | -1.7% | -0.5 | 4.8 | 25.1µM*! | -2.0% | -6.2
Cc1ccc(S(=O)(=O)N2CCN(c3nc(-c4cncn4C)nc4ccccc34)CC2)cc1 | · | · | · | 31.6µM* | · | -2.2
O=S(=O)(N[C@H]1CO[C@H]2[C@@H]1OC[C@@H]2n1cc(-c2ccccn2)nn1)c1cccs1 | 63.1µM* | · | · | · | · | ·
O=C(NCCCn1ccnc1)Nc1ccc(Cl)c(Cl)c1 | -13.9% | 1.9 | -24.5 | -0.8% | ? | 0.0
COc1ccc2c(COC(=O)c3cccc(S(=O)(=O)NCC(C)C)c3)cc(=O)oc2c1 | 0.3% | 1.7 | -25.3 | · | -5.9% | -5.2
COc1cc2c(C(=O)O)c(C)n(CC(C)C)c2c2ccccc12 | 1.3% | 0.3 | -2.5 | 35.5µM* | -6.1% | -7.9
COC(=O)Cc1ccc(NC(=S)NCCSc2ccc(C)cc2)cc1 | 44.7µM* | 6.0 | -8.8 | -3.5% | -3.9% | 0.4
CC1(C)Cc2c(sc3c2c(=O)n(CCCO)c(=O)n3Cc2ccccc2)CO1 | ? | · | · | · | · | 3.3
C=CCNc1ncnc2c1[nH]c1ccccc12 | 0.0% | -2.9 | 0.9 | 28.2µM* | 1.9% | -17.4
N#Cc1ccccc1COc1ccc(C=O)cc1 | ? | · | · | · | · | 3.8
Cc1ccc(S(=O)(=O)c2nnn3c2nc(NCc2ccc4c(c2)OCO4)c2sccc23)cc1 | -12.3% | · | · | ? | · | -0.9
